ROMK mod = modulates human ROMK potassium channel activity; Tet-inducible ROMK, thallium flux fluorescence; actives lie on both sides; AID 1918; B-score at 10 µM; actives 2% (n = 130,000); P48048;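 active = signal ratio slope over the read window, or its plate-corrected B-score, at least 3 SD from the plate mean, either direction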;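 also: B-score of the F/F0 ratio slope over 7 to 12 s after thallium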
m-calpain inh = blocks pig calpain II enzyme activity; AID 1236; purified calpain II, fluorogenic peptide substrate, 30 min; inhibition, % at 16 µM; actives 0.37% (n = 220,000);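 active = inhibition above about 50%, limit read from the data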
14-3-3 Bad PPI = disrupts binding of bovine 14-3-3 zeta to phospho-Bad peptide. P63103. TR-FRET 14-3-3zeta/Dy647-pBad peptide displacement, 1 h. inhibition, % at 21.7 µM. actives 0.71% (n = 220,000);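 active = inhibition above about 70%, limit read from the data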;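 also: 0% = full 14-3-3 plus peptide FRET controls and 100% = background without 14-3-3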
Target sequence (P63103 whole entry, looked up): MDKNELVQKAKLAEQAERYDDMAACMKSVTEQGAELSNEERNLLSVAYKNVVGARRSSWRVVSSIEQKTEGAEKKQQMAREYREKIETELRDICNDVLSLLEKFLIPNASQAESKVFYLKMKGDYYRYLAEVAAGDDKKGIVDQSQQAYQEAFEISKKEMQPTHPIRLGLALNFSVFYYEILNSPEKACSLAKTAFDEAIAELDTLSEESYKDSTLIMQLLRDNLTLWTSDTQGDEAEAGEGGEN
TNF death inh = TNF-alpha cell death inhibition in Jurkat FADD-/- cells; Jurkat FADD-/- TNF necroptosis rescue, ATP luminescence, 24 h; 0 = TNF only, 100 = no-TNF cells; activation (protection from cell death), % at 10 µM; actives 0.068% (n = 220,000); AID 463075;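 active = activation, meaning protection from cell death, of at least 50% relative to plate controls; inactive = activation below 50%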;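 also: necroptosis triggered by 40 ng/mL TNF-alpha added together with compound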
L929 necroptosis = blocks zVAD induced death of L929 cells; L929 zVAD necroptosis rescue, ATP luminescence, 24 h; with zVAD 60 µM; viability rescue, % at 10 µM; actives 0.38% (n = 220,000); AID 1377;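 active = activation, scaled between plate controls, above about 75%, limit read from the data; inactive = activation under that limit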;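 also: 0% = zVAD with DMSO and 100% = DMSO alone without zVAD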
Efa HMGR inh = blocks class II HMG-CoA reductase of Enterococcus faecalis; purified E. faecalis HMGR, NADPH absorbance 340 nm kinetic; inhibition, % at 10 µM; actives 0.41% (n = 190,000);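 active = inhibition above a set limit, the median over all tested compounds plus 3 SD, cut at about 9.5% in these data; inconclusive = no clear call, values can overlap the other calls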;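 also: enzyme runs in reverse so mevalonate oxidation gives rising NADPH absorbance; 0% = complete reaction with DMSO and 100% = background rate lacking mevalonate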
ROMK retest = retested hit modulating human ROMK potassium channel; shares compounds with ROMK mod; ROMK thallium flux, fluorescence ratio; stronger effect = lower value; normalized thallium flux (F/F0 slope) at 10 µM; actives 54% (n = 3,000);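 active = Flux at 10 µM at least 3 SD below or above vehicle control mean in one or both replicates; inconclusive = no clear call, values can overlap the other calls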
The depositor's hits bear a star. Shown are actives, neighbours in structure and some others; about 3% of the full set was active somewhere.

`CCN(CC)S(=O)(=O)c1cccc(NC(=O)COC(=O)C2COc3ccccc3O2)c1` (centres undefined) gave ROMK mod 0.068, m-calpain inh -1, 14-3-3 Bad PPI -14, TNF death inh 1, L929 necroptosis 0 and Efa HMGR inh 1.
c1ccc(Cc2nn3c(-c4ccncc4)nnc3s2)cc1 was read as ROMK mod 0.26, m-calpain inh -19, 14-3-3 Bad PPI 3, TNF death inh 0, L929 necroptosis 1 and Efa HMGR inh 1.
`CCn1c(SCc2nc(-c3ccccc3)no2)nnc1-c1cccs1` gave ROMK mod -0.087, m-calpain inh -14, 14-3-3 Bad PPI -6, TNF death inh 1, L929 necroptosis 0 and Efa HMGR inh -7.
CCC(c1nnnn1C(C)(C)CC)N(CCCN1CCOCC1)Cc1cc2cccc(C)c2[nH]c1=O (centres undefined) was read as ROMK mod -2.5, m-calpain inh 1, 14-3-3 Bad PPI -10, TNF death inh -1, L929 necroptosis 2 and Efa HMGR inh -7.
CC(=O)Nc1cccc(Oc2ncnc3scc(-c4ccccc4)c23)c1 was read as m-calpain inh -9, 14-3-3 Bad PPI 13, TNF death inh -10, L929 necroptosis 0, Efa HMGR inh -5 and ROMK retest 0.061*.
COCC(=O)NCCc1ccc(S(N)(=O)=O)cc1 was read as m-calpain inh 21, 14-3-3 Bad PPI 35, TNF death inh 1, L929 necroptosis 0 and Efa HMGR inh 0.
For CCC(C)(C)n1nnnc1C(c1ccccc1)N1CCc2ccccc2C1 (centres undefined) the results were m-calpain inh -5, 14-3-3 Bad PPI 2, TNF death inh -1, L929 necroptosis -1 and Efa HMGR inh -6.
Screening CC(NC(=O)CSc1nnc(-c2cccc(S(=O)(=O)N3CCCCC3)c2)o1)C12CC3CC(CC(C3)C1)C2 (centres undefined) returned ROMK mod -3.8*, m-calpain inh -53, 14-3-3 Bad PPI -2, TNF death inh 0, L929 necroptosis -2, Efa HMGR inh -5 and ROMK retest 0.066*.
CCOc1ccccc1CN1CCN(Cc2ccon2)CC1CCO (centres undefined) was read as m-calpain inh -3, 14-3-3 Bad PPI -3, TNF death inh 3 and L929 necroptosis 0.
`O=C(Nc1ccc(S(=O)(=O)N2CCCCC2)cc1)c1ccc(CN2CCOCC2)cc1` gave m-calpain inh -22, 14-3-3 Bad PPI 0, TNF death inh -14, L929 necroptosis -2, Efa HMGR inh -6 and ROMK retest 0.059*.
Cn1c(C2CCCCC2)nc2c1c(=O)[nH]c(=O)n2Cc1ccccc1 was read as ROMK mod 3.2*, m-calpain inh -2, 14-3-3 Bad PPI -13, TNF death inh -3, L929 necroptosis -1, Efa HMGR inh -7 and ROMK retest 0.098*.
Screening CCC(C)(C)NC(=S)Nc1ccccc1C returned ROMK mod -1.5, m-calpain inh 17, 14-3-3 Bad PPI 0, TNF death inh 0, L929 necroptosis 0 and Efa HMGR inh 1.
For CCN1CCc2nc3ccccc3c(C(=O)Nc3ccc(NC(C)=O)cc3)c2C1 the results were m-calpain inh 6, 14-3-3 Bad PPI -2, TNF death inh -2 and L929 necroptosis 2.
`O=[N+]([O-])c1ccc(S(=O)(=O)CC(CN2CCCCC2)N2CCCCC2)cc1` (centres undefined) gave ROMK mod -4.8*, m-calpain inh 13, 14-3-3 Bad PPI 3, TNF death inh -16, L929 necroptosis 26, Efa HMGR inh -1 and ROMK retest 0.053*.
COc1cc2c3c(c1)C(C)=CC(C)(C)N3C(=O)C2=O was read as ROMK mod 2.2, m-calpain inh -4, 14-3-3 Bad PPI -9, TNF death inh -10, L929 necroptosis 4 and Efa HMGR inh -5.
Screening COC(=O)c1cc2ccc(OC)c(OC)c2c(=O)s1 returned ROMK mod -0.37, m-calpain inh -9, 14-3-3 Bad PPI 3, TNF death inh 2, L929 necroptosis 6 and Efa HMGR inh -6.
Screening CCOc1ccc(-c2c[n+]3c(n2-c2ccccc2)CCCCC3)cc1 returned m-calpain inh 16, 14-3-3 Bad PPI 14, TNF death inh -5, L929 necroptosis 0 and Efa HMGR inh -8.

Source: PubChem BioAssay (several laboratories)
